# Source: PubChem BioAssay
# Rows were chosen to be rich in hits. Some 5.5% of all compounds tested hit in one or more screens of this group.
# Six1-Eya2 inh: inhibitors of human Six1/Eya2 interaction. Q15475+O00167. AlphaScreen GST-Six1/His-Eya2 binding, biochemical; hits give low values. activity change, % (concentration not given with the values). actives 0.56% (n = 360,000); in the data active = activity change below about -65%; inconclusive = mostly about -30% to -63%; note: % is set by controls: 0 for no effect and ±100 for the full control effect
#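 Homogeneous AlphaScreen proximity assay pairing GST-Six1 with His-tagged Eya2 (added as 5X mix: 250 nM and 500 nM) in 50 mM Tris pH 8.0, 300 mM NaCl, 1 mM TCEP. Glutathione donor and nickel acceptor beads; 1 h, 37 °C, dark.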
# RORgamma inh: ROR gamma (mouse) transcription inhibition. P51450. Drosophila S2 Gal4-RORgamma UAS-luciferase reporter, 20 h. Potency, µM (top dose mostly 53.6 µM), without a hit: at the highest dose activity change, negative = inhibition, most hits filed as inhibitors. actives 5.4% (n = 310,000). AID 2551; note: potency is the fitted concentration of half-maximal effect; % is set by controls: 0 for no effect and ±100 for the full control effect; nearly all actives have a fitted effect of over 60% in size
#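 Using a luciferase readout, inhibitors were identified by reduced reporter activity in Drosophila cells coexpressing a copper-inducible Gal4–ROR gamma fusion and UAS-driven Photinus luciferase, incubated 20 hr after 700 uM copper sulfate.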
# VP16 counter: Gal4-VP16 reporter inhibition counter-screen; Potency, µM (series often up to 53.6 µM), for the others: at the highest dose activity, negative = inhibition, usual class: inhibitors; actives 3.5% (n = 310,000); Drosophila S2 Gal4-VP16 UAS-luciferase, luminescence, 20 h;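 note: Gal4-VP16 expression switched on by copper sulfate through the metallothionein promoter; potency is the fitted concentration of half-maximal effect; % is set by controls: 0 for no effect and ±100 for the full control effect; nearly all actives have a fitted effect of over 50% in size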
# CBFb RUNX1 block: CBF-beta/RUNX1 interaction disruption; 230,000 tested, under 10 active; AlphaScreen CBFb-His/RUNX1-biotin binding, biochemical; Potency, µM (doses to about 59.8 µM), without a hit: at the highest dose activity, negative = inhibition, actives largely listed as inhibitors; note: % of control where 0% means no effect
# Target sequence (Q01196 whole entry, looked up): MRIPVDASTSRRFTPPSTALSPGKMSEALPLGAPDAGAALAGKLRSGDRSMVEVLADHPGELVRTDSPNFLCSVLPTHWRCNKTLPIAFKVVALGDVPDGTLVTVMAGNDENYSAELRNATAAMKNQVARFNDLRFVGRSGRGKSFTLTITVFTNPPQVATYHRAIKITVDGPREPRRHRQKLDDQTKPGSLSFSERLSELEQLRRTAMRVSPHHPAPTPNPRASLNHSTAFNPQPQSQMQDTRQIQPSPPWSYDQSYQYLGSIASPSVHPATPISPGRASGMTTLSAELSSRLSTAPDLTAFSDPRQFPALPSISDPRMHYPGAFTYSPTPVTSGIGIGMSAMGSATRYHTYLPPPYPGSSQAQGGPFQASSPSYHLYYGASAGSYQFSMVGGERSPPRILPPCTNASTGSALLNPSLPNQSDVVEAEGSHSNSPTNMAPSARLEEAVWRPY
# Target sequence (Q13951 whole entry, looked up): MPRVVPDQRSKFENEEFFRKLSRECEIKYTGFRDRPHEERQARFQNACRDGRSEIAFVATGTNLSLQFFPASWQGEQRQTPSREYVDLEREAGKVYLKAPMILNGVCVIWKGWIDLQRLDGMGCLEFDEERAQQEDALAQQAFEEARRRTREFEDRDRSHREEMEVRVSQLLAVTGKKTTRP
#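 Room-temperature protein-protein interaction test with 30 nM each of His-tagged CBF-beta and biotinylated RUNX1, 15 min with compound, then 90 min with nickel plus streptavidin beads. Signal read in AlphaScreen mode.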
# MBNL1 CUG block: MBNL1-poly(CUG) RNA binding inhibition. TR-FRET MBNL1-His/biotin-(CUG)12 binding, 665/545 ratio. Potency, µM (titrated, usually from 57.5 µM), for the others: at the highest dose activity change, negative = inhibition, usual class: inhibitors. actives 0.036% (n = 280,000). AID 2675; active = well fitted inhibition curve with a large enough effect in the signal ratio, with a control signal flat, not every such curve was filed as active; inconclusive = small, poorly fitted or top-dose-only effect, or effect the other way, or a change in a side signal; inactive = no such curve, though single readings can be large or run the other way; the % refers to the signal ratio; note: potency is the fitted concentration of half-maximal effect; % is set by controls: 0 for no effect and ±100 for the full control effect
#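 TR-FRET between His-tagged MBNL1 and biotin-(CUG)12 RNA, detected with Tb anti-His antibody (0.055 ng/ul) and streptavidin-XL665 (5 nM), 60 min at room temperature. Compounds titrated 92 nM to 58 uM; 665/545 nm ratio normalized to buffer and complex controls.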
# CtBP-E1A inh: CtBP/E1A binding inhibition. AlphaScreen GST-E1A/His-CtBP binding, 1536-well; hits give low values. activity change, % (no concentration beside the values). actives 0.49% (n = 340,000); in the data active = activity change below about -65%; inconclusive = mostly about -30% to -63%; note: % is set by controls: 0 for no effect and ±100 for the full control effect
#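 Steps: dispense buffer (Tris pH 8.0, NaCl 300 mM, TCEP 1 mM, BSA, Tween 20); add 5X protein mix (GST-E1A, His-CtBP, 125 nM each); pin 23 nL compound; 2 h at 37 °C, dark; add 5X beads (50 ug/mL); 1 h; read.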
# * hit, by the source's call; u = inconclusive; x = not tested or not shown; [ ] = another dose, or the depositor's remark. Unless noted, calls come from the whole dose curve; as a rule, active = well fitted curve in the direction sought with a large enough effect; inconclusive = small, poorly fitted or top-dose-only effect, or another doubt; inactive = no such curve, though single readings can be large; an effect the other way counts as inactive or inconclusive.
SMILES,Six1-Eya2 inh,RORgamma inh,VP16 counter,CBFb RUNX1 block,MBNL1 CUG block,CtBP-E1A inh
Cc1ccc2nc(-c3ccccc3)c(Cc3ccccc3C(F)(F)F)n2c1,-19,x,x,x,x,-22
COc1ccccc1CCn1cnc(Cc2ccccc2)c1C(C)C,-19,x,x,x,x,-1
CC(C)(C)c1ccc2c(S(=O)(=O)O)c(C(C)(C)C)ccc2c1,x,32%,4%,x,x,x
CN1CCN(c2ccc(S(=O)(=O)N3CCCCC3)cc2NC(=O)CSC(C)(C)C)CC1,-4,x,x,x,x,4
O=[N+]([O-])c1ccccc1/C=N/N1CCN(Cc2ccccc2)CC1,u,-4%[1.91 µM],-6%,x,u,-29
COc1ccc2nc(NC(=O)c3cccc(OCc4c(C)noc4C)c3)sc2c1,-8,11µM*,u,2%,0%,3
CC(C)=N/N=C1\NC(=O)C(C)S1 (configuration not stated),-7,11µM*,u,3%,-6%,x
COc1ccc(CNc2ncncc2-c2ccc(N(C)C)cc2)c(OC)c1,x,-1%,-1%,x,x,x
COc1ccccc1N1CCN(Cc2cc(=O)oc3cc(C)cc(C)c23)CC1,4,x,x,x,x,4
S=C(NCCc1ccccc1)N/N=C/c1cccs1,-11,x,x,x,x,x
Nc1ncnc2c1c(I)cn2C1OC(CO)C(O)C1O (configuration not stated),x,5.6µM*,4µM*,-1%,x,x
COc1ccc(N2CCN(C(=S)Nc3ccc(C)cc3)CC2)cc1,-7,10µM*,-2%,9%,6%,-1
CCOCCCNC(=O)/C(C#N)=C/c1ccc(Cl)c([N+](=O)[O-])c1,-6,13µM*,u,0%,x,4
N#C/C(=C\c1ccc([N+](=O)[O-])o1)c1nc2ccccc2[nH]1,-5,2µM*,1.6µM*,-12%,7%,-6
COC(=O)C1=C(C(=O)OC)SC(=C2C(=S)C(C)(C)N(C(=O)C(C)C)c3ccccc32)S1,u,7%,6%,u,2%,9
COc1ccc(-c2cn[nH]c2-c2ccc(OCc3ccc([N+](=O)[O-])cc3)cc2O)cc1OC,-3,u,u,11%,9%,x
Clc1cccc(CSc2ncn(-c3ccccc3)n2)c1,35,23%,29%,23%,-8%,33
Cc1ccc(N=Nc2c(C)[nH]n(-c3ccccc3)c2=O)c(C)c1,-23,u,18µM*,0%,u,-9
O=C(O)c1cccc2cccnc12,-5,-15%,-12%,-7%,20%,-1
CC(=O)N1CCN(c2ccc(NC(=O)c3ccco3)cc2)CC1,12,-24%,-10%,x,3%,6
COc1cc2c(cc1OC)C1(CCCCC1)CN(C)C2,17,0%,-1%,6%,-6%,0
COc1ccc(C(=O)CC(=O)C(=O)Nc2ccccc2Cl)cc1,11,6.3µM*,3.2µM*,x,-10%,-3
CC(Oc1ccc(F)cc1)C(=O)Nc1nc(-c2ccccn2)cs1 (configuration not stated),-28,x,x,x,x,-79*
Cn1c(=O)c2c(nc(NCc3ccco3)n2CC(O)CO)n(C)c1=O (configuration not stated),1,18%,-4%,-2%,8%,-1
CCCCc1ccc(-n2c(Cc3cccs3)n[nH]c2=S)cc1,-1,1.4µM*,u,-12%,-5%,-5
SMILES,Six1-Eya2 inh,RORgamma inh,VP16 counter,CBFb RUNX1 block,MBNL1 CUG block,CtBP-E1A inh
Cc1csc(NC(=O)c2ccc(N3CCCC3=O)cc2)n1,3,2.5µM*,u,-6%,0%,x
Cc1cc(NC(=O)CSc2nnc3ccc(-c4ccccc4)nn23)no1,-3,x,x,x,x,-2
CCc1cc(-c2nc(N)ncc2-c2csc(C)n2)c(O)cc1OC,-3,21%,6%,5%,-2%,x
CCNC(=S)NNC(=O)c1ccccc1Cl,10,3.2µM*,14µM*,11%,x,9
CC(C)Cn1c(-c2ccc(Br)cc2)c[nH]c1=S,-14,0.63µM*,1.6µM*,-12%,-7%,0
COc1cccc(C(C)NC(=S)NCc2ccc(Cl)cc2)c1 (configuration not stated),8,6.3µM*,u,-3%,-3%,1
CC(=O)Nc1ccc(Nc2cc(C)nc3c(-c4ccc(Cl)cc4)cnn23)cc1,3,u,u,29%,15%,8
C[C@@H]1CNCCN1S(=O)(=O)c1cccc2cnccc12,x,u,25µM*,6%[21.7 µM],x,x
CCOc1ccc(S(=O)(=O)NC(Cc2c[nH]c3ccccc23)C(=O)O)cc1 (configuration not stated),1,-10%,-20%,x,-6%,x
Fc1ccccc1/C=N/NC(=S)Nc1ccc(Cl)cc1Cl,1,0.63µM*,1.3µM*,-4%,1%,3
Cc1nn(Cc2ccc(C(=O)N3CCCC3)o2)c(C)c1[N+](=O)[O-],5,x,x,x,-1%,3
CCCN(CC1CC1)C(=S)NC(=O)c1ccccc1C,-7,x,x,x,x,1
C=CCN(CC=C)C(=S)NC(=O)c1ccc(-c2ccccc2)cc1,-3,0.5µM*,1µM*,-2%,-10%,-11
CCOC(=O)c1sc(N/N=C/c2cccc(C)c2)nc1C,4,7.9µM*,u,3%,-3%,3
Fc1ccc(NC(=S)N2CCN(c3cccc(C(F)(F)F)c3)CC2)cc1,-4,u,u,0%,5%,-9
